# Reference: publication PMC13083723 (Patterns, 2026)
# Out of some 5,400 compounds screened, about 190 (3.5%) showed an effect of 50% or more. The entries come from a sample that favours strong results as a whole.
# Tested on: Vero-E6
# Experiment: primary screen, phospholipidosis by LipidTOX staining; higher = more effect of the substance
# Conditions: 10 µM
# Summary of the method: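 Single-concentration screen at 10 μM, with DMSO 0.1 v/v % and amiodarone 10 μM as controls. Read-out is LipidTOX Red phospholipid staining, which tolerates aldehyde fixation, in Vero-E6 cells.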
row,Structure (SMILES),result_ITMP [%]
1,COc1ccc2c(c1)N(C[C@H](C)CN(C)C)c1ccccc1S2,53
2,CN1CCCCC1CCN1c2ccccc2Sc2ccc(S(C)=O)cc21 (stereo not drawn),-0.95
3,Nc1ncnc2c1c(-c1ccc(Oc3ccccc3)cc1)nn2C1CCCC1,-1.17
4,c1ccc2c(c1)Sc1ccccc1N2CC1CN2CCC1CC2 (stereo not drawn),71.6
5,CC(C)N(C[C@H]1O[C@@H](n2cnc3c(N)ncnc32)[C@H](O)[C@@H]1O)C1CC(CCc2nc3cc(C(C)(C)C)ccc3[nH]2)C1 (stereo partly drawn),-3.75
6,O=C1NNc2nc(CN3Cc4ccccc4C3)nc3cccc1c23,0.43
7,C[C@@H]1CC[C@@]2(OC1)O[C@H]1C[C@H]3[C@@H]4CC=C5C[C@@H](O[C@@H]6O[C@H](CO)[C@@H](O[C@@H]7O[C@@H](C)[C@H](O)[C@@H](O)[C@H]7O)[C@H](O)[C@H]6O[C@@H]6O[C@@H](C)[C@H](O)[C@@H](O)[C@H]6O)CC[C@]5(C)[C@H]4CC[C@]3(C)[C@H]1[C@@H]2C,18.9
8,CC(CN(C)C)CN1c2ccccc2CCc2ccccc21 (stereo not drawn),34.6
9,CN(C)C/C=C/C(=O)Nc1cc2c(Nc3ccc(F)c(Cl)c3)ncnc2cc1O[C@H]1CCOC1,108
10,COc1ccc(Cc2nc(=O)c3c(C)nc([C@@H](CCCc4ccccc4)[C@@H](C)O)n3[nH]2)cc1OC,0.34
11,CCCCCCCCCCCCCCCC(=O)OCCC1CCN(CCCN2c3ccccc3Sc3ccc(S(=O)(=O)N(C)C)cc32)CC1,-5.2
12,CCNC(=O)CCC(N)C(=O)O (stereo in doubt),-4.2
13,Nc1nnc2[nH]c3ccccc3nc1-2,-7.77
14,CNC(=O)c1ccccc1Nc1nc(Nc2ccc(N3CCOCC3)cc2OC)ncc1Cl,3.78
15,CC(CN(C)C)CN1c2ccccc2Sc2ccccc21 (stereo not drawn) [R4A_0005516_001 / SPE_A49225603],81.1
16,CO[C@H]1C[C@H](O[C@H]2CC[C@@]3(C)[C@H](CC[C@@H]4[C@@H]3CC[C@]3(C)[C@@H](C5=CC(=O)OC5)[C@@H](OC(C)=O)C[C@]43O)C2)O[C@@H](C)[C@@H]1O,-2.23
17,O=S(=O)([O-])c1ccc(O)cc1,-0.61
18,C[C@@H](Oc1cc(-n2cnc3ccc(CN4CCN(C)CC4)cc32)sc1C(N)=O)c1ccccc1C(F)(F)F,75.1
19,NCCCC(O)(P(=O)([O-])O)P(=O)(O)O,0.52
20,c1cnc2c([O][Ga]([O]c3cccc4cccnc34)[O]c3cccc4cccnc34)cccc2c1,5.3
21,C[C@@]12C(=O)OC(=O)[C@]1(C)[C@H]1CC[C@@H]2O1,7.41
22,CC(CN(C)C)CN1c2ccccc2Sc2ccccc21 (stereo not drawn) [R4A_0005516_001 / SPE_M58473998],17.1
23,C[C@@H](O)[C@H]1C(=O)N2C(C(=O)[O-])=C(S[C@@H]3CN[C@H](C(=O)Nc4cccc(C(=O)O)c4)C3)[C@H](C)[C@H]12,-0.24
24,C/C(=C\CNc1ncnc2nc[nH]c12)CO,-1.84
25,Cn1cc(C(=O)C(=O)N[C@H]2CN3CCC2CC3)c2ccccc21,4.71
26,COC(=O)[C@@]12OC[C@]34[C@H]([C@@H](O)[C@@H]1O)[C@@]1(C)CC(=O)C(O)=C(C)[C@@H]1C[C@H]3OC(=O)[C@H](OC(=O)/C=C(\C)C(C)C)[C@@H]24,-3.12
27,C=C[C@@]1(C)CC(=O)[C@]2(O)[C@@]3(C)[C@@H](O)CCC(C)(C)[C@@H]3[C@H](O)[C@H](OC(C)=O)[C@@]2(C)O1,-2.23
